Rows were chosen to be rich in hits. Some 19% of all compounds tested hit in one or more screens of this group.
HT1080 IDH1KD tx = toxicity to HT-1080 IDH1 knockdown cells (counter line); AID 686971; Potency, µM (series often up to 46.1 µM), inactives show at the highest dose activity, negative = toxicity, actives largely listed as cytotoxic; 2% of 360,000 active; HT-1080 IDH1 knockdown viability, ATP luminescence, 48 h;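 also: 0% = DMSO wells and -100% = cell-free medium wells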
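Luminescent ATP read-out (CellTiter-Glo, 10 min at room temperature) after 48 h compound exposure at 37 °C gave viability of IDH1-knockdown HT-1080 cells. Activity was normalised to DMSO and cell-free wells, then fitted as concentration-response curves.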
KB-3-1 cytotox = kills parental KB-3-1 adenocarcinoma cells; Potency, µM (top dose mostly 46.1 µM), hits mostly cytotoxic; KB-3-1 viability, CellTiter-Glo ATP luminescence, 72 h; 1.4% of 400,000 active; also: nearly all actives have a fitted effect of over 60% in size
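Parental KB-3-1 adenocarcinoma cells in phenol-red-free DMEM with 10% FBS were pin-treated with compounds at several concentrations, incubated 72 h at 37 °C, and viability read by CellTiter-Glo luminescence; concentration-effect curves were fitted after normalization.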
KB-V1 MDR tox = kills drug-selected multidrug resistant KB-V1 cells | 3.4% of 400,000 active | KB-V1 MDR cells viability, CellTiter-Glo, 72 h | Potency, µM (titrated, usually from 46.1 µM), usual class: cytotoxic; also: nearly all actives have a fitted effect of over 60% in size
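Readout: CellTiter-Glo luminescence, 10 min after addition. Cells: KB-V1 MDR subline, 72 h at 37 degrees C with compound. Analysis: corrected, normalized data fitted to concentration-effect curves.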
HT1080NT lethal = kills 2HG-producing HT-1080-NT fibrosarcoma cells; HT-1080-NT fibrosarcoma viability, CellTiter-Glo ATP luminescence, 48 h; Potency, µM (top dose mostly 46.1 µM), for the others: top-dose activity, negative = less viability, hits mostly cytotoxic; 1.6% of 360,000 active;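 also: NT is the 2HG producing partner of a matched IDH1 knockdown line; 0% = DMSO-treated cells and -100% = media-only wells without cells; nearly all actives have a fitted effect of over 55% in size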
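Viability by CellTiter-Glo luminescence after 48 h compound exposure at 37C of HT-1080-NT cells (750/well, RPMI, 5% FBS). % activity scaled between DMSO wells and medium-only wells, then curve-fitted and categorized by curve class.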
TDP1 cell CPT = DT40-hTDP1 cell growth loss with CPT. chicken DT40 Tdp1-/-;hTDP1 cells + 20 nM CPT, ATP luminescence, 48 h. Potency, µM (top dose mostly 46.2 µM), inactives show top-dose activity change, negative = growth inhibition, hits mostly inhibitors. 12% of 420,000 active. AID 686979; also: nearly all actives have a fitted effect of over 55% in size
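Chicken DT40 Tdp1-/- cells complemented with human TDP1, 400 cells/well, exposed to compounds plus 20 nM camptothecin for at least 48 h at 37 C; viability read as ATP content by CellTiter-Glo luminescence.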
DT40 TDP1 no CPT = qHTS for Inhibitors of human tyrosyl-DNA phosphodiesterase 1 (TDP1): qHTS in cells in absence of CPT; DT40 Tdp1-/- hTDP1 cells, no CPT, ATP luminescence, 48 h; Potency, µM (doses to about 46.2 µM), inactives show top-dose activity change, negative = growth inhibition, usual class: inhibitors; 15% of 420,000 active; also: nearly all actives have a fitted effect of over 55% in size
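Compound effects on proliferation are scored in DT40 Tdp1-/-;hTDP1 cells in the absence of CPT. ATP levels (CellTiter-Glo luminescence) are recorded after a ≥48 hr, 37 °C incubation.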
* = called active by the depositor; i = inactive; ? = inconclusive; · = not tested or not shown; [ ] = remark or other dose. Calls follow the shape of the dose curve; as a rule, active = well fitted curve in the direction sought with a large enough effect; inconclusive = small, poorly fitted or top-dose-only effect, or another doubt; inactive = no such curve, though single readings can be large; an effect the other way counts as inactive or inconclusive. Unless noted, % is scaled to controls: 0 for no effect and ±100 for the full control effect; potency is read from the fitted curve at half-maximal effect.

SMILES	HT1080 IDH1KD tx	KB-3-1 cytotox	KB-V1 MDR tox	HT1080NT lethal	TDP1 cell CPT	DT40 TDP1 no CPT
CCCCc1nnc(NC(=O)CCS(=O)(=O)c2ccc(C)cc2)s1	-15%	i	i	2%	13µM*	?
O=C(O)C1CCCCC1C(=O)Nc1cccc2ccccc12 (stereo unspecified)	0%	i	i	3%	16µM*	8.2µM*
O=C(NC1CCCCC1)C(c1ccncc1)n1c(=O)c(-c2ccccc2)nc2ccccc21 (stereo unspecified)	0%	i	i	7%	-17%	-25%
Cc1cccc(NS(=O)(=O)c2ccc(C(=O)NCC(c3ccco3)N3CCCCC3)cc2)c1C (stereo unspecified)	-10%	?	?	-15%	?	23µM*
COc1ccc(CN2C[C@@H](CO)O[C@@H](n3cnc4c(NCCO)ncnc43)C2)cc1	6%	i	i	21%	?	-21%
COC(=O)c1ccc(Cn2c(=O)cc(C)c3c(C)nn(C)c32)cc1	·	i	i	·	10µM*	16µM*
O=C(CCc1c[nH]c2ccccc12)N1CCN(S(=O)(=O)c2ccc([N+](=O)[O-])cc2)CC1	0%	i	i	0%	?	?
Cc1cc(C)cc(C(=O)NC(=S)Nc2ccc(Cc3ccncc3)cc2)c1	?	?	?	?	?	29µM*
COc1ccc(C2CC(c3ccccc3O)=NN2C(=O)c2ccccc2)cc1OC (stereo unspecified)	-5%	i	i	-12%	?	-27%
OC(Cc1ccccc1)c1ncc(-c2ccc3ccccc3c2)[nH]1 (stereo unspecified)	18µM*	i	i	?	?	23µM*
Cc1ccn2c(=O)c(C(=O)NCCCN3CCCCC3C)c(O)nc2c1 (stereo unspecified)	3%	i	i	16%	10%	2%
O=C1C=C(c2ccc3cc[nH]c3c2)C[C@@H](c2ccc3c(c2)OCO3)C1	-80%	i	i	18µM*	1.8µM*	10µM*
Cc1cn2c(=O)c(C(=O)N3CCN(c4ccccc4Cl)CC3)cnc2s1	12%	i	i	-3%	-14%	0%
CCCCn1nc(C(=O)N(C)Cc2nc3ccccc3c(=O)[nH]2)c2ccccc2c1=O	0%	i	i	-2%	-5%	-29%
O=S(=O)(Nc1ccc2cn[nH]c2c1)c1ccc(Cl)s1	-30%	i	i	-1%	2%	-1%
CC(=O)c1cccc(NC2c3ccccc3C(=O)N2Cc2ccc3c(c2)OCO3)c1 (stereo unspecified)	-8%	i	i	-10%	?	21µM*
CCOc1ccc(NC(=O)c2nn(C)c3c2CS(=O)(=O)c2ccccc2-3)cc1	·	i	i	·	4%	-9%
O=P(Cc1cccc2ccccc12)(c1ccccc1)c1ccccc1	-8%	i	i	2%	?	21µM*
CCN(CC)S(=O)(=O)c1ccc(C)c(NC(=O)Cc2ccc(S(=O)(=O)N3CCOCC3)s2)c1	-21%	i	i	-9%	?	21µM*
CCCCNc1ccc(C(=O)OCCN(CC)CC)cc1	·	·	·	·	-16%	-25%
Cc1ccc(C)c(N2CCN(C(=O)CCn3c(=O)c4cccn4c4cccnc43)CC2)c1	·	·	·	·	?	21µM*
O=C(COC(=O)c1ccc(-n2cnnn2)cc1)Nc1cc(Cl)ccc1F	9%	i	i	3%	4%	-20%
Cc1ccc(C(=O)CC(c2cccs2)S(=O)(=O)c2ccc(C)cc2)cc1 (stereo unspecified)	?	i	i	20%	?	15µM*
O=C(CN1CCN(CC(=O)Nc2ccccc2Cl)CC1)NCC1(N2CCOCC2)CCCCC1	2%	i	i	4%	?	?
C[C@H](CO)N1C[C@H](C)[C@H](CN(C)C(=O)Nc2ccc3c(c2)OCCO3)OCc2cnnn2CCCC1=O	-2%	i	i	17%	10%	-6%
SMILES	HT1080 IDH1KD tx	KB-3-1 cytotox	KB-V1 MDR tox	HT1080NT lethal	TDP1 cell CPT	DT40 TDP1 no CPT
COc1ccccc1NC(=O)c1c(NC(=O)CCC(=O)O)sc2c1CCCCC2	-3%	i	i	-2%	-18%	-16%
Cc1ccc(S(=O)(=O)NC(=O)C2(C)CCN2C(=O)c2cccc(F)c2)nc1 (stereo unspecified)	-24%	i	i	0%	1%	1%
C=Cc1cc2c(cc1O)CCC1C2CCC2(C)C(O)CCC12 (stereo unspecified)	?	18µM*	?	?	?	16µM*
COc1cc(CN2CCN(Cc3c[nH]c4ccccc34)CC2CCO)cc(OC)c1 (stereo unspecified)	-17%	i	i	-15%	13µM*	?
O=C(/C=C/c1ccc(NC(=O)c2ccccc2-c2ccccc2C(=O)O)cc1)c1ccccc1	?	i	i	?	-19%	?
Cn1c(=O)n(C)c2cc(NS(=O)(=O)c3ccc(F)cc3)c(NCc3ccccc3)cc21	·	i	?	·	9.2µM*	15µM*
CCCc1nc(C)cc(N2CCN(c3ccccc3)CC2)n1	0%	?	?	-5%	29µM*	21µM*
C=C(C)COc1ccc2c(C)c(CCC(=O)N3C[C@H]4C[C@@H](C3)c3cccc(=O)n3C4)c(=O)oc2c1	-11%	i	i	1%	-16%	?
Cc1ccc(CS(=O)(=O)c2ncc(Cl)c(C(=O)Nc3nc4ccc(F)cc4s3)n2)cc1	·	i	i	·	5.2µM*	2.6µM*
CCOc1cc(C(=S)N2CCOCC2)ccc1OS(=O)(=O)c1ccccc1	-4%	i	2.3µM*	0%	?	?
COc1ccc(NC(=O)C2CCN(c3nc(C)nc4c3CCC4)CC2)cc1	-16%	?	i	?	12µM*	16µM*
O=c1[nH]c(Cc2ccc(Cl)cc2)nc2ccccc12	-12%	i	i	9%	32%	-8%
O=C(CCn1c(=O)c2ccccc2n(CC(=O)Nc2cccc(F)c2)c1=O)NCCc1ccccc1	·	i	i	·	5%	-28%
COC(=O)c1nnn(-c2cc(Cl)cc(Cl)c2)c1C(=O)OC	3%	i	i	7%	-1%	-27%
C#CCNC(=O)C[C@@H]1C[C@@]2(C(=O)OC)CC(C)(C)CC=C2N(CCc2ccc(OC)c(OC)c2)C1=O	-3%	i	?	0%	?	-25%
COc1ccc(S(=O)(=O)NCCc2nnc3ccc(SCC(=O)Nc4cc(C)cc(C)c4)nn23)cc1	·	i	i	·	21µM*	?
CCn1c(N2CCN(C(=S)NC)CC2)nc2ccccc21	-21%[9.24 µM]	i	i	5%	-24%	1%
COc1ccc(-c2ccc3c(c2)C2CC3CCN2Cc2ccc(OC(F)(F)F)cc2)cc1 (stereo unspecified)	0%	?	i	-4%	?	?
